Source: the supplement of paper PMC3334620
Whole data set: some 33,000 sequences, median “E-score (-0.5 to 0.5)” near -0.04, cut for the highest 2% near 0.36. The list comes from a sample in which the highest values are over-represented; it also holds similar and randomly drawn sequences.

What follows are sequences tested against T1, Hmlalpha2 (UniProt P0CY09) (assay: PBM E-score (8-mer binding enrichment) (E-score (-0.5 to 0.5)); higher = stronger / more preferred TF binding). Conditions: protein concentration: 200 nM; construct: GST-full length.
T1 sequence: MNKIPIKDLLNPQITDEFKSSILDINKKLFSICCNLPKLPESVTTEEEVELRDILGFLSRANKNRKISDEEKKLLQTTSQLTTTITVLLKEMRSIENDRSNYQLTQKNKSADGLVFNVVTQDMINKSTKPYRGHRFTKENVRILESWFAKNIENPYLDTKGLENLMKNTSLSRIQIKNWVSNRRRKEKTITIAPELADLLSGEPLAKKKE
Experimental: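 Universal 'all 10-mer' protein binding microarrays (Agilent AMADID 015681) probed with GST-tagged S. cerevisiae TFs (full-length or DBD) made by in vitro transcription/translation (PURExpress), about 100-200 nM. Bound TF was detected with fluorescent anti-GST. Each ungapped 8-mer (which stands for itself and its reverse complement) is scored by the PBM enrichment score (E-score), a modified Wilcoxon-Mann-Whitney statistic from -0.5 to +0.5, computed with the Universal PBM Analysis Suite. Scale: above 0.35 generally sequence-specific binding.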

| Sequence | PBM E-score |
| --- | --- |
| GATTTACA | 0.429 |
| CCTTCAAC | 0.058 |
| TTTCAAAA | 0.17 |
| AAACACGT | 0.361 |
| GAACATAA | 0.191 |
| AGACGCCG | -0.154 |
| CCTGCGGC | -0.341 |
| CAACACAC | 0.349 |
| AAGCCAAC | 0.00741 |
| GCTCAACC | -0.147 |
| GCATGCTA | 0.00271 |
| CCGGGAAG | -0.179 |
| ATGAGCAC | -0.067 |
| ACCTAAAC | 0.098 |
| GGGTAAAA | 0.185 |
| GTTTGGCA | -0.0431 |
| CTATGTAC | 0.401 |
| CAGACACG | 0.0667 |
| TACCCACA | -0.015 |
| ATACACAG | 0.408 |
| CAGACACA | 0.035 |
| ACTTAACG | 0.14 |
| ACGAGGAA | 0.0596 |
| GGTTTATA | 0.101 |
| TAGGAGAA | 0.122 |

| Sequence | PBM E-score |
| --- | --- |
| AGAACATA | 0.248 |
| ATATTGGG | -0.261 |
| AATATGCT | 0.0361 |
| GAACTCTA | 0.123 |
| CGGGTAAA | 0.234 |
| AAATCCGG | -0.18 |
| TAACGGCA | -0.0141 |
| ACACGACA | 0.412 |
| CGTCCTAA | -0.108 |
| CGGATATC | -0.0199 |
| ATGTTATG | 0.425 |
| CTGGCGAA | -0.103 |
| AACGTGTG | 0.233 |
| GCTCTCCC | -0.266 |
| AAGGGATC | -0.156 |
| ACACGATG | 0.388 |
| GGTACAAA | 0.138 |
| CCATGTCG | 0.336 |
| ACACGGTC | 0.397 |
| TTCATGAA | -0.00198 |
| GTGAAGCA | -0.113 |
| AACATGTC | 0.333 |
| GATCTAAC | 0.0316 |
| AGAGTGCC | -0.257 |
| GTTCTAGA | -0.00839 |

| Sequence | PBM E-score |
| --- | --- |
| ATAACATC | 0.327 |
| AAACGTGG | -0.0689 |
| ACTCGACA | 0.203 |
| GATGAGCC | -0.213 |
| CGCCACCG | -0.296 |
| GTTGGCGA | -0.0755 |
| GTTATCCA | 0.0731 |
| GAATCTTA | -0.127 |
| CCGCATAC | 0.0261 |
| CTACACCA | 0.165 |
| ATGTTACC | 0.317 |
| CATTCTGA | -0.213 |
| GCGTGGTA | 0.0607 |
| CTGTTATC | -0.00298 |
| AAGTTGCA | 0.109 |
| ACTTACAG | 0.134 |
| CTGTGTAA | 0.483 |
| ATTACAGA | 0.333 |
| TACACAAA | 0.431 |
| AGACATAA | 0.143 |
| TCGTGTCA | 0.395 |
| CGTGTTCC | 0.2 |
| CTTTAAAC | 0.153 |
| ACTCATAC | -0.00755 |
| GTATTAAA | 0.307 |

| Sequence | PBM E-score |
| --- | --- |
| GCGTAGAA | 0.313 |
| TGATTACA | 0.445 |
| TATCACGA | 0.00013 |
| TCGACAGA | -0.0778 |
| AAGACAGT | -0.0478 |
| GTCGACCA | -0.0364 |
| ACATGCTG | 0.377 |
| CTGTTTTC | 0.036 |
| ATACCTGA | 0.0295 |
| AGTTACAC | 0.426 |
| CTATTCCC | -0.203 |
| GAGTTCGC | -0.169 |
| CTGTTTAC | 0.371 |
| GAACGATC | -0.0263 |
| TACTCTCA | 0.103 |
| ATACGCCA | -0.109 |
| CTTTACTA | 0.252 |
| ACACGTTG | 0.35 |
| CTTGTAAA | 0.452 |
| CGTTTACC | 0.0999 |
| ACATTACT | 0.303 |
| CGCATGTA | 0.422 |
| CTGTCAAC | 0.198 |
| GTCATCGA | -0.0402 |
| ACTTTGAC | 0.231 |

| Sequence | PBM E-score |
| --- | --- |
| CCCGGTTC | -0.22 |
| CACCGCTA | -0.0146 |
| AGAACTAA | 0.189 |
| ACGCCGAG | -0.0454 |
| GCGCGTGA | 0.134 |
| CTAATACA | 0.342 |
| ATTACAAG | 0.466 |
| AACACGAT | 0.439 |
| AACGCGTG | 0.336 |
| ACACGTCG | 0.302 |
| CACATCCC | -0.0137 |
| AATACAAG | 0.386 |
| AATTACAC | 0.467 |
| GGTATGGA | -0.18 |
| AGTACAAT | 0.25 |
| CACACAAC | 0.27 |
| ACACGACC | 0.396 |
| CTCGAGTC | -0.178 |
| GTTATGTA | 0.419 |
| CGATGTTA | 0.353 |
| GTAATTAC | 0.452 |
| GCTGTAAA | 0.336 |
| AGCACCCA | -0.176 |
| CCATTACG | 0.13 |
| CCCTTGGC | -0.35 |

| Sequence | PBM E-score |
| --- | --- |
| TAGTGTAA | 0.323 |
| CGGCGGCC | -0.188 |
| AATACATC | 0.368 |
| CTACATGA | 0.421 |
| GACTACAC | 0.362 |
| CGGTAGAA | -0.175 |
| TGTAACAA | 0.384 |
| ACTTGTAC | 0.12 |
| AGTCGCGA | -0.0755 |
| GTGTAAGA | 0.401 |
| GAATTACA | 0.444 |
| AGAATACC | 0.0773 |
| CCCATGTA | 0.447 |
| TCATGTAA | 0.482 |
| ATGTCATG | 0.388 |
| CTGTAAGA | 0.0715 |
| GTGTATGA | 0.262 |
| ACACGTTC | 0.303 |
| AAGAGGCA | -0.184 |
| GCACGCTA | -0.192 |
| AGTTGTAA | 0.248 |
| CCTGTAGA | 0.0876 |
| AGTAAAAA | 0.196 |
| CACATAAC | 0.242 |
| CAATTACG | 0.349 |

| Sequence | PBM E-score |
| --- | --- |
| GTGTTGCA | 0.187 |
| CAATGTAG | 0.172 |
| ACATTGCG | 0.249 |
| AGCAAACG | -0.0759 |
| CAGGAGCA | -0.173 |
| TGCTCTAA | -0.134 |
| CACATGTA | 0.416 |
| AGTAGTGC | -0.153 |
| ATTAACCC | 0.0714 |
| ATTAACAC | 0.455 |
| TATTGTAA | 0.318 |
| CCGTGTTA | 0.44 |
| TCATTAAA | 0.263 |
| CCTGTTAG | 0.0951 |
| ATGTGTTG | 0.39 |
| AGTGCACC | -0.2 |
| CTCCATCC | -0.1 |
| CTTATAGA | -0.154 |
| CCTTGTAC | 0.327 |
| AAACACCA | -0.0494 |
| GGCGGTCA | -0.283 |
| GAGATTCC | -0.218 |
| CCATAGCA | -0.145 |
| ATCACGAT | -0.0443 |
| CAACGGAG | -0.12 |

| Sequence | PBM E-score |
| --- | --- |
| TAATTATA | 0.245 |
| GTACATAA | 0.377 |
| ACATGTCG | 0.343 |
| CCATGTGA | 0.184 |
| ATGTAATC | 0.478 |
| AGTAATAA | 0.257 |
| AGACATAT | 0.0652 |
| AGTTACAG | 0.0744 |
| ACGTGTTC | 0.211 |
| AGGGGAGG | -0.299 |
| CTTACATC | 0.283 |
| ATCCTAAT | -0.0163 |
| TAGTACAA | 0.244 |
| CAACGGTC | -0.0538 |
| ATTCACAA | 0.232 |
| CATTTACG | 0.303 |
| TAATTTCA | 0.182 |
| ATGACACA | 0.302 |
| CCTTGGGC | -0.362 |
| CTTTCTGA | 0.0509 |
| CGAAGCGA | -0.131 |
| ACGTACAT | 0.381 |
| ATTACAAA | 0.414 |
| AGTAGAAA | 0.124 |
| AAACTGGG | -0.278 |

| Sequence | PBM E-score |
| --- | --- |
| CGGTTACA | 0.367 |
| CACATGTC | 0.22 |
| GCCATGTA | 0.457 |
| CATACCCG | -0.117 |
| ATCTACAT | 0.452 |
| CGGCCTAG | -0.322 |
| CACGTAAC | 0.196 |
| GCCTAGAA | -0.187 |
| GGCGTATA | 0.106 |
| CCACGTAA | 0.33 |
| ACACGCCC | 0.371 |
| GAGACGGA | -0.095 |
| GTCGCGTA | 0.414 |
| CGACTGAC | -0.137 |
| CTTAAAAC | 0.201 |
| GAACTACA | 0.197 |
| TGAAGGAA | -0.0399 |
| ACTGTTAA | 0.208 |
| CGCTCTCA | -0.165 |
